# Data taken from PMC7862700, “An all-to-all approach to the identification of sequence-specific readers for epigenetic DNA modifications on cytosine”.
# Columns and labels:
# Experiment in all cases: DAPPL (digital affinity profiling via proximity ligation, sequencing); 10 mM Tris-HCl pH 7.5, 50 mM NaCl, 1 mM DTT, 4% glycerol, room temperature, 30 min; GST-TFs on glutathione beads, 16-mer random dsDNA library, 0.1% formaldehyde crosslink after washing; high values mean tight binding
# FLI1 = biological target: T1, FLI1 (Homo sapiens, UniProt Q01543 1-452); settings: protein: recombinant; tags: N-terminal GST; dsDNA, one strand shown
# T1 sequence: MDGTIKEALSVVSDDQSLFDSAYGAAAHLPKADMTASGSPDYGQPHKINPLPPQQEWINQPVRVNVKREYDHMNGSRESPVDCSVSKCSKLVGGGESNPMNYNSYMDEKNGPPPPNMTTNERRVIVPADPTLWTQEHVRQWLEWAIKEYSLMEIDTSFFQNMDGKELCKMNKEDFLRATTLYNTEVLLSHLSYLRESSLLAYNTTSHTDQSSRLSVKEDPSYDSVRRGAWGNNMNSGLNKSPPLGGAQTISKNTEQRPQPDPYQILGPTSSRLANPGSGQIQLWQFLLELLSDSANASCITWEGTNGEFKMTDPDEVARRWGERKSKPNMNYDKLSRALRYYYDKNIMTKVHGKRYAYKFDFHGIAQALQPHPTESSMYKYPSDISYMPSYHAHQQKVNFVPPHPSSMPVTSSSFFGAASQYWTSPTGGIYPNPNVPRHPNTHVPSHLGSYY
# Outline: (§1)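 Pools of DNA-barcoded human transcription factors, expressed in yeast as GST fusions on glutathione beads and combined with a tag-only sample, were incubated with 200 nmole of a 16-mer random double-stranded DNA library. Incubation took 30 min at room temperature in Tris/NaCl/DTT/glycerol buffer and was followed by washing, 0.1% formaldehyde crosslinking, proximity ligation (BsaI/T4 ligase, 1 h, 37 °C), PCR amplification and sequencing on an Illumina NextSeq500. Binding signal is the ratio of a hexamer's read frequency for a factor to its frequency for the tag-only sample.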
# ELK1 = biological target: T2, ELK1 (Homo sapiens, UniProt P19419 1-428); settings: protein: recombinant; tags: N-terminal GST; dsDNA, one strand shown
# T2 sequence: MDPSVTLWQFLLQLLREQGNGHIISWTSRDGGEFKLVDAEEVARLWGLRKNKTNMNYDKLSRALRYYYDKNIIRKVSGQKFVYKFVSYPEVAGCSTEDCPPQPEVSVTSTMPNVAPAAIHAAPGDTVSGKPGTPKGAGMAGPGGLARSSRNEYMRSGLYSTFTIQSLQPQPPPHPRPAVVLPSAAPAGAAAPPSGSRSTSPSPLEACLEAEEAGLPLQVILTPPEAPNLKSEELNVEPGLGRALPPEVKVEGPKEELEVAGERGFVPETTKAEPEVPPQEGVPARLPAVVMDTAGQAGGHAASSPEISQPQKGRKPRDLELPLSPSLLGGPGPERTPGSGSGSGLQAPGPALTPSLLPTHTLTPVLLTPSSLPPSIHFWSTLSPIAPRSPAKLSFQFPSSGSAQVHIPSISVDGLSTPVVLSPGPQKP
# Outline: as §1
# GABPA = biological target: T3, GABPA (Homo sapiens, UniProt Q06546 1-454); settings: protein: recombinant; tags: N-terminal GST; dsDNA, one strand shown
# T3 sequence: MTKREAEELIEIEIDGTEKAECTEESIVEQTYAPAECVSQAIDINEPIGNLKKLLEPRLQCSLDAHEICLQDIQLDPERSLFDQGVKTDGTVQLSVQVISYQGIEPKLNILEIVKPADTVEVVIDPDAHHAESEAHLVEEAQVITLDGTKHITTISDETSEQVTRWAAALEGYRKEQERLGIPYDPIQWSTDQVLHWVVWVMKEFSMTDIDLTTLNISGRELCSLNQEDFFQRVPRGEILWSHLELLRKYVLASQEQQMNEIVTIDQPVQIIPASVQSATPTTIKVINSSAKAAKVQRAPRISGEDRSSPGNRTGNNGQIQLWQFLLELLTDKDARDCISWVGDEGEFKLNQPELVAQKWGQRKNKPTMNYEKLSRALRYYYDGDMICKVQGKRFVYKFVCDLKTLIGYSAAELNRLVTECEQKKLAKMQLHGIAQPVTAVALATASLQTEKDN
# Outline: as §1
# ERG = biological target: T4, ERG (Homo sapiens, UniProt P11308 1-479); settings: protein: recombinant; tags: N-terminal GST; dsDNA, one strand shown
# T4 sequence: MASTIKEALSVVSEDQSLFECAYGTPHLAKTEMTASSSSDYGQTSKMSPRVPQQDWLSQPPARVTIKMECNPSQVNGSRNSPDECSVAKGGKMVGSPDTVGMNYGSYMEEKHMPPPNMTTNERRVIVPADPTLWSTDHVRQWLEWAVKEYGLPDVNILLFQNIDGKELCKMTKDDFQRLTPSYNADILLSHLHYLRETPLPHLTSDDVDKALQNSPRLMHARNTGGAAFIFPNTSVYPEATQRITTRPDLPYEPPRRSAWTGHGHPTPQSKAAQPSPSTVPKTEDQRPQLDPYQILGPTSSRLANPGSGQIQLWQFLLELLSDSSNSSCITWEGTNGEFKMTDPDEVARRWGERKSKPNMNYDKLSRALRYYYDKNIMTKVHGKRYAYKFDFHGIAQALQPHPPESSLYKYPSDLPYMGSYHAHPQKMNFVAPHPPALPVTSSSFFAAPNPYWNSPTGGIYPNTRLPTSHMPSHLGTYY
# Outline: as §1
# ELF1 = ELF1 (Homo sapiens, UniProt P32519 1-619); settings: protein: recombinant; tags: N-terminal GST; dsDNA, one strand shown
# Outline: as §1
# EHF = biological target: T5, EHF (Homo sapiens, UniProt Q9NZC4 1-300); settings: protein: recombinant; tags: N-terminal GST; dsDNA, one strand shown
# T5 sequence: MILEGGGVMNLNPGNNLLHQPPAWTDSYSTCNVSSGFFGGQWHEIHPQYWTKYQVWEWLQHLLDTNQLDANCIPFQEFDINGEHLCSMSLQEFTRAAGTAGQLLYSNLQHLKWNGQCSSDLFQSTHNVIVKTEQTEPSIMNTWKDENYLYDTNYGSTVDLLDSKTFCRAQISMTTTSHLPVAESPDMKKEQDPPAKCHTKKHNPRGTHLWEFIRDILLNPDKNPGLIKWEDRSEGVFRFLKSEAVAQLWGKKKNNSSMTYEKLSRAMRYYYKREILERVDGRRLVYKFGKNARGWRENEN
# Outline: as §1
# SPI1 = SPI1 (Homo sapiens, UniProt P17947 1-270); settings: protein: recombinant; tags: N-terminal GST; dsDNA, one strand shown
# Outline: as §1
# SPIB = SPIB (Homo sapiens, UniProt Q01892 1-262); settings: protein: recombinant; tags: N-terminal GST; dsDNA, one strand shown
# Outline: as §1
# ELK3 = biological target: T6, ELK3 (Homo sapiens, UniProt P41970 1-407); settings: protein: recombinant; tags: N-terminal GST; dsDNA, one strand shown
# T6 sequence: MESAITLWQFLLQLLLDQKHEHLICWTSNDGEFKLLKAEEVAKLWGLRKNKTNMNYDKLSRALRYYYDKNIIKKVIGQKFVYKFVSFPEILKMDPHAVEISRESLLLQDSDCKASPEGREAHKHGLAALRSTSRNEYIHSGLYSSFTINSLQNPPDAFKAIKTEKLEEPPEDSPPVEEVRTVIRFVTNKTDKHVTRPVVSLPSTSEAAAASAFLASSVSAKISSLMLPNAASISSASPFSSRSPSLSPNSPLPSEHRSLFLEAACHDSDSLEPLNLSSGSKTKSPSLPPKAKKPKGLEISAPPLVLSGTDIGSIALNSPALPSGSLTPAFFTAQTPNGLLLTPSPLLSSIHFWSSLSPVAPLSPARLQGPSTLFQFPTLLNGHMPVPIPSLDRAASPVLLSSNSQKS
# Outline: as §1
# FEV = biological target: T7, FEV (Homo sapiens, UniProt Q99581 1-238); settings: protein: recombinant; tags: N-terminal GST; dsDNA, one strand shown
# T7 sequence: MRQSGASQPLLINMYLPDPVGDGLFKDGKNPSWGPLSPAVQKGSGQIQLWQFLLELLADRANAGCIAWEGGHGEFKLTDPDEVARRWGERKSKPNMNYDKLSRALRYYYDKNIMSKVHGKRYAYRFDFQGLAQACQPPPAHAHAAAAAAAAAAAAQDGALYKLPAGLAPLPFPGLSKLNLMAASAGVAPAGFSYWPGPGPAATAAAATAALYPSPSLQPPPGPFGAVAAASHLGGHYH
# Outline: as §1
# ETV5 = ETV5 (Homo sapiens, UniProt P41161 1-510); settings: protein: recombinant; tags: N-terminal GST; dsDNA, one strand shown
# Outline: as §1
# HSF1 = HSF1 (Homo sapiens, UniProt Q00613 1-529); settings: protein: recombinant; tags: N-terminal GST; chain copies: 3; dsDNA, one strand shown
# Outline: as §1
# SPIC = biological target: T8, SPIC (Homo sapiens, UniProt Q8N5J4 1-248); settings: protein: recombinant; tags: N-terminal GST; dsDNA, one strand shown
# T8 sequence: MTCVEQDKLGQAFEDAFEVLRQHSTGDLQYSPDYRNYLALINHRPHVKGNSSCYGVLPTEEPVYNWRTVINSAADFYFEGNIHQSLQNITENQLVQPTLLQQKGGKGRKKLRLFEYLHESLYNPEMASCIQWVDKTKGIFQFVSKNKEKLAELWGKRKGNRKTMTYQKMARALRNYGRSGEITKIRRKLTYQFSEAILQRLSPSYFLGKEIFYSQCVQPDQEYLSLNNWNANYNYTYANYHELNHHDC
# Outline: as §1
# ELF4 = ELF4 (Homo sapiens, UniProt Q99607 1-663); settings: protein: recombinant; tags: N-terminal GST; dsDNA, one strand shown
# Outline: as §1
# ELK4 = biological target: T9, ELK4 (Homo sapiens, UniProt P28324-2 1-405); settings: protein: recombinant; tags: N-terminal GST; dsDNA, one strand shown
# T9 sequence: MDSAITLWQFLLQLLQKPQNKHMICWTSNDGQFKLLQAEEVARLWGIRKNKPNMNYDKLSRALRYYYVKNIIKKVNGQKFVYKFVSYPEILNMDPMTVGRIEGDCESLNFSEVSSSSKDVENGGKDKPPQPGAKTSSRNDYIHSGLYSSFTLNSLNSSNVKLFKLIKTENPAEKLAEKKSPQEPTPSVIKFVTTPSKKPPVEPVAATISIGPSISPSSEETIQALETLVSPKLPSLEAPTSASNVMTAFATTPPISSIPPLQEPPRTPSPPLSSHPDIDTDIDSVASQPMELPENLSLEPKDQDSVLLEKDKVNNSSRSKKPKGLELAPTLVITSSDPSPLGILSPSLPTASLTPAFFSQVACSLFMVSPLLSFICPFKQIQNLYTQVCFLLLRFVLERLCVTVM
# Outline: as §1
# ETV2 = biological target: T10, ETV2 (Homo sapiens, UniProt O00321 1-342); settings: protein: recombinant; tags: N-terminal GST; dsDNA, one strand shown
# T10 sequence: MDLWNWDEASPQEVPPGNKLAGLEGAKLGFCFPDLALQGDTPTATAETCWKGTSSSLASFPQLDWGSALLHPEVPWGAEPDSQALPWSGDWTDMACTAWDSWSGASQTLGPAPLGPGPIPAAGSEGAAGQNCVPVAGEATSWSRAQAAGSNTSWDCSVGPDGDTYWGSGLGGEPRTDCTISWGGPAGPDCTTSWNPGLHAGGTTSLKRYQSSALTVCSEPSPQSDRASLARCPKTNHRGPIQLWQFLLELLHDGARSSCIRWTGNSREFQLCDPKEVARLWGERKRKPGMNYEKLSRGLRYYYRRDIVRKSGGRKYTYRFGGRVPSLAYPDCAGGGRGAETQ
# Outline: as §1
# ELF3 = biological target: T11, ELF3 (Homo sapiens, UniProt P78545 1-371); settings: protein: recombinant; tags: N-terminal GST; dsDNA, one strand shown
# T11 sequence: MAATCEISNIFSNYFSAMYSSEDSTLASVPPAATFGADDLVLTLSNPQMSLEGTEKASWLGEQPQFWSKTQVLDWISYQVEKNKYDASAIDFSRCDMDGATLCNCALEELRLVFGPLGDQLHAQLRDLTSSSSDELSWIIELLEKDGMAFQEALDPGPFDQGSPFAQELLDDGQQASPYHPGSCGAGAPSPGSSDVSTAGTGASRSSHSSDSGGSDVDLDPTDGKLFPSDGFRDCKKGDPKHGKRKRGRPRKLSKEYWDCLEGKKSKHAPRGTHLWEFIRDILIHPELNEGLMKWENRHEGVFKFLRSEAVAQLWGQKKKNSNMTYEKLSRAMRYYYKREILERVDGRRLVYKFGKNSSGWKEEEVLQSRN
# Outline: as §1
# CRX = CRX (Homo sapiens, UniProt O43186 1-299); settings: protein: recombinant; tags: N-terminal GST; dsDNA, one strand shown
# Outline: as §1
# ETV1 = ETV1 (Homo sapiens, UniProt P50549 1-477); settings: protein: recombinant; tags: N-terminal GST; dsDNA, one strand shown
# Outline: as §1
# ELF1, sequence (P32519 whole entry): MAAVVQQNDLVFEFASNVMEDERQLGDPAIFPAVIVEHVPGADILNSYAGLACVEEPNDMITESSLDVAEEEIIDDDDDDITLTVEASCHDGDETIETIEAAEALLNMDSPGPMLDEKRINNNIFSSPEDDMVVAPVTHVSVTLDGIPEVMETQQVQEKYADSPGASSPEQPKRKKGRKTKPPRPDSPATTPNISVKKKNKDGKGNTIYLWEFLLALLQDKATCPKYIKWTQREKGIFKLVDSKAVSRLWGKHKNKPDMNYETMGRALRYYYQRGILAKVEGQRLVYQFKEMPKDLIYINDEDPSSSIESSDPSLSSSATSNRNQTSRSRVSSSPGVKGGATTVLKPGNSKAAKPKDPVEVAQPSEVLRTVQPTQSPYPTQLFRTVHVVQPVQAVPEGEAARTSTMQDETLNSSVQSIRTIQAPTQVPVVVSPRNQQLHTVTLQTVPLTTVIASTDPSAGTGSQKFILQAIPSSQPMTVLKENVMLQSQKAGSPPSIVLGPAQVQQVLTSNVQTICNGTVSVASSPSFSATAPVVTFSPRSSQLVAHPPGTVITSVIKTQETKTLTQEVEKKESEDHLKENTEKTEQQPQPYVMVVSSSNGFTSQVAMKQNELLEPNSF
# CRX, sequence (O43186 whole entry): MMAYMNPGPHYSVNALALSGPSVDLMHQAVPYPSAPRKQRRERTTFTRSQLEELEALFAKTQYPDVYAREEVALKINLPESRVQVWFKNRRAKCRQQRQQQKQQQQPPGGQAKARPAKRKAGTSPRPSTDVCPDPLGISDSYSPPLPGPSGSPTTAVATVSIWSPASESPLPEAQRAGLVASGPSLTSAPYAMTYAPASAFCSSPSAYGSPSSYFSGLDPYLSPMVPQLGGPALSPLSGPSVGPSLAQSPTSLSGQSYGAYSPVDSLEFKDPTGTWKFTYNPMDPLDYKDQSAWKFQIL
# ELF4, sequence (Q99607 whole entry): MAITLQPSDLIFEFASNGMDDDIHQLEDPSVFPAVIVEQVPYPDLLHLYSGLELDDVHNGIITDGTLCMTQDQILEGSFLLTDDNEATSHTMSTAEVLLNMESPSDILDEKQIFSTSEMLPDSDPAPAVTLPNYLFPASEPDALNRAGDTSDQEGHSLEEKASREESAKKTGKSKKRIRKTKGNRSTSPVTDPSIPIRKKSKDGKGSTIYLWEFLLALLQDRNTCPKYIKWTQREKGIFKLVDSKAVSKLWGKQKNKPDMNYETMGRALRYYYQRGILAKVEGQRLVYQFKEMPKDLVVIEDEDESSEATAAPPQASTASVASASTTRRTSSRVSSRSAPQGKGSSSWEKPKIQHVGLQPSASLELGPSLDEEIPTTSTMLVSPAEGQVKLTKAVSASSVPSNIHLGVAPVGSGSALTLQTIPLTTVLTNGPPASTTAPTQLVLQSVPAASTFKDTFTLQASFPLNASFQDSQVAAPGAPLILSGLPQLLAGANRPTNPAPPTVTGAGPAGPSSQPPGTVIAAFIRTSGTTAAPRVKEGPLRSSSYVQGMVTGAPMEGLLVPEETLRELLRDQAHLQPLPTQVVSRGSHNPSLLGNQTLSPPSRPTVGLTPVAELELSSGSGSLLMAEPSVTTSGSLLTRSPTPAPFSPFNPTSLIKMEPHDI
# ETV1, sequence (P50549 whole entry): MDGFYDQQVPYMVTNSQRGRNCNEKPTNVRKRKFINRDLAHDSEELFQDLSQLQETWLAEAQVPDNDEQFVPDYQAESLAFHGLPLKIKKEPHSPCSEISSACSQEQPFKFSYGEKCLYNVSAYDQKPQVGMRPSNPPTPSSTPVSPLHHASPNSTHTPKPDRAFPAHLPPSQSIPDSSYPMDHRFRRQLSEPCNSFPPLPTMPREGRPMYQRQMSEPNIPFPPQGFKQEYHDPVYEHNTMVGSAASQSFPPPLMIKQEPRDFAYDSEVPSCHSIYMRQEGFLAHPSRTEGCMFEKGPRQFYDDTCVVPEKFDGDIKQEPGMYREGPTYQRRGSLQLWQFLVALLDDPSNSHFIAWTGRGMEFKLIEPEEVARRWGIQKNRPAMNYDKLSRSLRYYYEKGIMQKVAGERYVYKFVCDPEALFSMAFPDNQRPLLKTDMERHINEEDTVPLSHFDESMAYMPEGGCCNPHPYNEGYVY
# ETV5, sequence (P41161 whole entry): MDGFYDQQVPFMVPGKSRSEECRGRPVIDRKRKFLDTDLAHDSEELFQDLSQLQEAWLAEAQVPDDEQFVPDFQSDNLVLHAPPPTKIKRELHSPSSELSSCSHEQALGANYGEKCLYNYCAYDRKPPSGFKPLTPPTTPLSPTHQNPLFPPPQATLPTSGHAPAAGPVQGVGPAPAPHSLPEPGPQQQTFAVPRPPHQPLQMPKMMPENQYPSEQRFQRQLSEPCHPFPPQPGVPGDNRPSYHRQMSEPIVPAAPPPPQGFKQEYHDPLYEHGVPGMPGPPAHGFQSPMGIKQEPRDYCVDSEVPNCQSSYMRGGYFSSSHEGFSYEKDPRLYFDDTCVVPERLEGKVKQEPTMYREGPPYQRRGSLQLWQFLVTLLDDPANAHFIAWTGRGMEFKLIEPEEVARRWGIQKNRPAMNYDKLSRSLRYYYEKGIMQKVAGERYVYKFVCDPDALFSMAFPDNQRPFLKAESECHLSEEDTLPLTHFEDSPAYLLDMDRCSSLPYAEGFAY
# HSF1, sequence (Q00613 whole entry): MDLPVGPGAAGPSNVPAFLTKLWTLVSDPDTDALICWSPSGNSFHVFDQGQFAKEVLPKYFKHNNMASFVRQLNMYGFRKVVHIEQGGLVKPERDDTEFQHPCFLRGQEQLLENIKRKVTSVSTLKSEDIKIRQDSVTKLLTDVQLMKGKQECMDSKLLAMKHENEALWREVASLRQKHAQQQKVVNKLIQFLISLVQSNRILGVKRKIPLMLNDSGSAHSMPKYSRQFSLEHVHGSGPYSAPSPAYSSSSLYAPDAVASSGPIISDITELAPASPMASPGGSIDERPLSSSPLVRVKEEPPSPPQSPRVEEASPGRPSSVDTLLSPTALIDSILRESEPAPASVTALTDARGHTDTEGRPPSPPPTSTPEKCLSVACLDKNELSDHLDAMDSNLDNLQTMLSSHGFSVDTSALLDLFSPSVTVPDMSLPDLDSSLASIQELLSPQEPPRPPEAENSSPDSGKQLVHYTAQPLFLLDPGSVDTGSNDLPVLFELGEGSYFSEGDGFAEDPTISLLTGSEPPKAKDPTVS
# SPIB, sequence (Q01892 whole entry): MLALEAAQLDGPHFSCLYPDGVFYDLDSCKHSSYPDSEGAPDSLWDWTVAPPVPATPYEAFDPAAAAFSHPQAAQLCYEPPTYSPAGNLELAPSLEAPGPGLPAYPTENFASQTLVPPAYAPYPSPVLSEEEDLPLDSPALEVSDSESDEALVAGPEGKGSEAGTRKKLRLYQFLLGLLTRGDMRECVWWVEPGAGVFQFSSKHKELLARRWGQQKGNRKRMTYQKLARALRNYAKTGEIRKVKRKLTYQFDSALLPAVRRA
sequence,measurement,setting,value
GGCCTT,binding signal,FLI1,"1.17 fold enrichment (6-mer frequency, TF over GST control)"
same,binding signal,ELK1,"1.18 fold enrichment (6-mer frequency, TF over GST control)"
same,binding signal,GABPA,"1.29 fold enrichment (6-mer frequency, TF over GST control)"
same,binding signal,ERG,"1.16 fold enrichment (6-mer frequency, TF over GST control)"
same,binding signal,ELF1,"1.09 fold enrichment (6-mer frequency, TF over GST control)"
same,binding signal,EHF,"1.13 fold enrichment (6-mer frequency, TF over GST control)"
same,binding signal,SPI1,"1.18 fold enrichment (6-mer frequency, TF over GST control)"
same,binding signal,SPIB,"1.19 fold enrichment (6-mer frequency, TF over GST control)"
same,binding signal,ELK3,"1.17 fold enrichment (6-mer frequency, TF over GST control)"
same,binding signal,FEV,"1.14 fold enrichment (6-mer frequency, TF over GST control)"
same,binding signal,ETV5,"1.16 fold enrichment (6-mer frequency, TF over GST control)"
same,binding signal,HSF1,"1.05 fold enrichment (6-mer frequency, TF over GST control)"
same,binding signal,SPIC,"1.16 fold enrichment (6-mer frequency, TF over GST control)"
same,binding signal,ELF4,"1.25 fold enrichment (6-mer frequency, TF over GST control)"
same,binding signal,ELK4,"1.09 fold enrichment (6-mer frequency, TF over GST control)"
same,binding signal,ETV2,"1.07 fold enrichment (6-mer frequency, TF over GST control)"
same,binding signal,ELF3,"1.15 fold enrichment (6-mer frequency, TF over GST control)"
same,binding signal,CRX,"1.02 fold enrichment (6-mer frequency, TF over GST control)"
same,binding signal,ETV1,"1.1 fold enrichment (6-mer frequency, TF over GST control)"
